# The entries come from a sample that favours hits as a whole.
# Anaer choline gr: growth inhibitors of anaerobic choline-fed gram-negatives, minimal medium, absorbance; calls only; Gram-negative bacterium anaerobic choline minimal medium; active compounds read low; AID 1963822, 2024; 55,000 compounds, 0.2% hits; call rule not given here
# * marks the source's active call; other numbers are inactive results; i = inactive; + = active, no number; ! = a repeat was not active.
SMILES,Anaer choline gr
Cc1[nH]c(C)c(S(=O)(=O)N2CCc3ccccc3C2)c1C(=O)N1CCCC1,i
O=C([C@H](Cc1ccccc1)N1Cc2ccccc2C1=O)N1CCC(Cc2ccccc2)CC1,i
COc1ccc(C2NCCc3c2[nH]c2ccccc32)cc1O (configuration not stated),i
CCCCN(C)c1ccc(NS(=O)(=O)c2ccc(Br)cc2)c(C(=O)O)c1,i
CCCC(=O)N1CCCC1C(=O)N1CCCCC1C (configuration not stated),+
O=C1CCCN1CCCNc1nc(C2CC2)nc2c1CCC2,i
Nc1nc(Cl)nc2c1ncn2[C@@H]1O[C@H](CO)[C@@H](O)[C@@H]1F,+!
Cc1cc(NC2CCCC2)n2nc(C)c(-c3ccc(F)cc3)c2n1,i
Cc1ccc(-c2nc3sc(CCNC(=O)c4cc(C)cc(C)c4)c(C)n3n2)cc1,i
CCc1nnc(-c2ccc(S(=O)(=O)N3CCCC(C)C3)o2)o1 (configuration not stated),i
COc1ccc(C(=O)Nc2sc3c(c2-c2nc4ccccc4s2)CCN(C(C)C)C3)cc1OC,+
O=C(Nc1ccc2c(c1)OCO2)Nc1cc(NC(=O)c2ccccc2)ccc1N1CCCC1,i
OC[C@H]1O[C@H](O[C@H]2[C@H](O)[C@@H](O)[C@H](O)O[C@@H]2CO)[C@H](O)[C@@H](O)[C@@H]1O,i
CC(C)NC(=O)NC1CCN(C(=O)C2CCC2)C1 (configuration not stated),i
Cc1ccc(CCNC(=O)c2cnc3ccc(S(=O)(=O)N4CCOCC4)cc3c2Cl)cc1,i
O=C(Nc1ccc(Cl)cc1)N1CC=C(c2c[nH]c3ccccc23)CC1,i
CN1CCN(c2nc(N3CCOCC3)nc3c2cnn3C)CC1,i
O=C(Nc1cnn(-c2ncc(N3CCCC3)cn2)c1)NC1CCCC1,i
CCCCC/C=C\C/C=C\C/C=C\C/C=C\CCCC(=O)O,i
O=C1COc2ccc(S(=O)(=O)N3CCCC(C(=O)NC4CCCC4)C3)cc2N1 (configuration not stated),i
CCCCc1nnc2sc(COc3ccc(Br)cc3)nn12,i
CCCCC[C@H](O)CC[C@H]1[C@H](O)CC(=O)[C@@H]1CCCCCCC(=O)O,+!
CC(C)CCNC(=O)C1CCCN1C(=O)c1ccc(NS(=O)(=O)c2ccccc2)cc1 (configuration not stated),i
CN(C)CCCn1cc(C2=C(c3c[nH]c4ccccc34)C(=O)NC2=O)c2ccccc21,+!
Cc1cccc(-c2noc(CCC(=O)Nc3ccncc3)n2)c1,i
SMILES,Anaer choline gr
Cc1sc2cc(C(=O)N3CCC4(CC3)OCCO4)[nH]c2c1CN1CCCCC1,i
CN1CCN(CCNC(=O)c2cc3n(n2)CCCC3)CC1,i
COc1ccc2[nH]c3c(c2c1)CCNC3c1cccc(O)c1 (configuration not stated),i
Cc1nc(N2CCC(C(=O)NC3CCCCC3)CC2)c2c(C)c(C)oc2n1,i
c1cn(-c2ccc(-c3noc(-c4ccc5c(c4)OCO5)n3)cn2)cn1,i
CO[C@@]12[C@H](COC(N)=O)C3=C(C(=O)C(C)=C(N)C3=O)N1C[C@@H]1N[C@@H]12,+!
O=C(NCc1ccnc(N2CCSCC2)c1)Nc1cc(F)ccc1F,i
Cc1cccc(-c2noc(CCCn3c(=O)[nH]c4cc5c(cc4c3=O)OCO5)n2)c1,i
Cc1[nH]c(C)c(S(=O)(=O)N2CCC(C(=O)N3CCc4ccccc43)CC2)c1C(=O)N1CCCC1,+
O=C(NCc1ccc(Br)cc1)c1ccc(-c2nccc(Oc3ccccc3)n2)cc1,i
Cc1ccc(-c2noc3ncnc(NCCN(C)C4CCCCC4)c23)cc1,i
Cc1nc2nc(CN(C(=O)CC(C)C)c3ccccc3)nn2c(C)c1Cl,i
COc1ccc(OCC(=O)N2CSC[C@@H]2C(=O)NCCc2cscn2)cc1,i
O=C(c1coc(-c2ccccc2)n1)N1CCCN(Cc2noc(-c3ccccc3)n2)CC1,i
CN1CCN(CCNc2nc(C3CC3)nc3c2CCC3)CC1,i
Cc1nc(NCC(C)c2ccccc2)c2onc(-c3ccc(Cl)cc3)c2n1 (configuration not stated),i
CC(C)(O/N=C(\C(=O)N[C@@H]1C(=O)N2C(C(=O)[O-])=C(C[n+]3ccccc3)CS[C@H]12)c1csc(N)n1)C(=O)O,i
CC/C=C\C/C=C\C/C=C\CCCCCCCCCC(=O)O,+
CCn1c(CN(c2ccc(F)cc2)S(C)(=O)=O)nnc1SCC(=O)c1ccccc1,i
O=C1[C@@H]2CCCN2[C@@H](c2ccccc2)N1c1nccs1,i
CCOc1ccc(NC(=O)C(CC)Sc2nc3ncccc3[nH]2)cc1 (configuration not stated),+
Cc1ccc(C2CC(c3ccccc3)=NN2c2nc(C)cs2)cc1 (configuration not stated),i
CCn1c(CN(c2ccc(F)cc2)S(C)(=O)=O)nnc1SCC(=O)Nc1ccc(F)cc1F,+
Cc1cc(C)cc(-n2ncc3c(N4CCN(CCO)CC4)ncnc32)c1,i
CCN1CCN(C(=O)[C@@H]2CCCN2C(C)=O)CC1,i
SMILES,Anaer choline gr
CCOC(=O)C1CCN(c2cc3c(cc2NC(=O)NC(C)CC)n(C)c(=O)n3C)CC1 (configuration not stated),i
Cc1nc2ccn(Cc3ccccc3)c(=O)c2cc1C(=O)NCC1CCCO1 (configuration not stated),i
c1ccc(SCc2nnc3sc(-c4cccnc4)nn23)cc1,+
Cc1nc(CN2C(=O)COc3cc(S(=O)(=O)N4CCc5ccccc5C4)c(C)cc32)no1,i
CC[N+](CC)(CC)CCOc1cccc(OCC[N+](CC)(CC)CC)c1OCC[N+](CC)(CC)CC,i
COc1cccc(NC(=O)CSc2nc(NCc3ccccc3)c3ccccc3n2)c1,i
Cc1cc(C(=O)N2CCCC2c2c(C)noc2C)no1 (configuration not stated),i
Cc1nc2sccn2c(=O)c1NC(=O)Cc1ccc(Cl)cc1,i
O=C(Nc1ccc(N2CCN(C3CCCCC3)CC2)cc1C(=O)O)c1ccccc1Cl,i
COCC1=C(C(=O)OC(C)OC(=O)OC(C)C)N2C(=O)C(NC(=O)C(=NOC)c3csc(N)n3)C2SC1 (configuration not stated),i
O=C(CSc1nnc(-c2cccnc2)o1)Nc1ccc2c(c1)OCO2,+
COC(=O)[C@@H](N)CSC/C=C(\C)CC/C=C(\C)CCC=C(C)C,i
CCCCNC(=O)CSc1nc(-c2ccc(C(C)C)cc2)no1,+
Cc1nc(CN2C(=O)COc3ccc(S(=O)(=O)N4CCCC4)cc32)no1,i
CC(=O)Nc1sc2c(c1-c1nc3ccccc3s1)CCN(C(C)C)C2,i
O=C(C1CCCN(c2nc3cccnc3s2)C1)N1CCN(c2ccc(F)cc2)CC1 (configuration not stated),i
Clc1cccc(-c2noc3ncnc(NCc4ccc5c(c4)OCO5)c23)c1,i
CN1CCCN(c2ccc(NC(=O)c3ccccc3Cl)c(C(=O)O)c2)CC1,i
c1ccc(N2CCN(c3ncnc4c3CCC4)CC2)nc1,i
CC(C)CCSc1c(C(C)C)cnc2c1c(=O)n(C)c(=O)n2C,i
COC(=O)c1cc(S(=O)(=O)NCCC(=O)NC2CCCC2)cn1C,i
COc1ccc(-c2nonc2NC(=O)C(C)Oc2ccc(Cl)c(C)c2)cc1C (configuration not stated),i
CCN1CCN(CCNc2nc(C3CC3)nc3c2CCC3)CC1,+
C=CCn1c(SCC(=O)OC)nc2c(-c3ccccc3)cn(C)c2c1=O,i

# Compound activity deposited in PubChem by ICCB-Longwood Screening Facility, Harvard Medical School.
